According to the supplement of paper PMC7765376:
Where a name gives a salt, the structure may show the parent alone. In all, about 1,500 compounds were measured (“Excess HSA synergy score (sum over dose matrix of excess over highest single agent)”: median about 43, lowest 2% from about -900 on). What follows is part of a selection rich in the lowest values, with near analogues and random picks from the rest.

Tested on: PEO-1
Assay: Excess HSA synergy score (sum over dose matrix of excess over highest single agent) (score (summed % response)); higher = less synergy / more antagonism (negative = synergy)
Conditions: 72 h, read-out: viability/apoptosis luminescence (CellTiter-Glo or Caspase3-Glo / not stated per table)
[1] = matrix design: 6x6, 5-fold dilutions (primary screen)
[2] = matrix design: 10x10, 9-step dilutions (confirmatory)

SMILES	Excess HSA synergy score [1]	Excess HSA synergy score [2]
Clc1ccc(-c2nc3sccn3c2/C=N/OCc2ccc(Cl)c(Cl)c2)cc1 + CC[C@H](NC(=O)[C@H](C)NC)C(=O)N1C[C@@H](O)C[C@H]1Cc1c(-c2[nH]c3cc(F)ccc3c2C[C@@H]2C[C@H](O)CN2C(=O)[C@H](CC)NC(=O)[C@H](C)NC)[nH]c2cc(F)ccc12 [Birinapant]	56.2	
c1ccc(CNc2nc(NCc3ccccc3)c3ccccc3n2)cc1 + CC[C@H](NC(=O)[C@H](C)NC)C(=O)N1C[C@@H](O)C[C@H]1Cc1c(-c2[nH]c3cc(F)ccc3c2C[C@@H]2C[C@H](O)CN2C(=O)[C@H](CC)NC(=O)[C@H](C)NC)[nH]c2cc(F)ccc12 [Birinapant]	-180	
C/C=C1\NC(=O)[C@H]2CSSCC/C=C/[C@H](CC(=O)N[C@H](C(C)C)C(=O)N2)OC(=O)[C@H](C(C)C)NC1=O [Romidepsin] + CC[C@H](NC(=O)[C@H](C)NC)C(=O)N1C[C@@H](O)C[C@H]1Cc1c(-c2[nH]c3cc(F)ccc3c2C[C@@H]2C[C@H](O)CN2C(=O)[C@H](CC)NC(=O)[C@H](C)NC)[nH]c2cc(F)ccc12 [Birinapant]	-212	-1300
O=C(Nc1nc2cccc(-c3ccc(CN4CCS(=O)(=O)CC4)cc3)n2n1)C1CC1 [Filgotinib] + CC[C@H](NC(=O)[C@H](C)NC)C(=O)N1C[C@@H](O)C[C@H]1Cc1c(-c2[nH]c3cc(F)ccc3c2C[C@@H]2C[C@H](O)CN2C(=O)[C@H](CC)NC(=O)[C@H](C)NC)[nH]c2cc(F)ccc12 [Birinapant]	94.7	
NS(=O)(=O)OC[C@@H]1C[C@@H](n2ccc3c(N[C@H]4CCc5ccccc54)ncnc32)C[C@@H]1O + CC[C@H](NC(=O)[C@H](C)NC)C(=O)N1C[C@@H](O)C[C@H]1Cc1c(-c2[nH]c3cc(F)ccc3c2C[C@@H]2C[C@H](O)CN2C(=O)[C@H](CC)NC(=O)[C@H](C)NC)[nH]c2cc(F)ccc12 [Birinapant]	-120	-1280
COc1cccc2nc(-c3cccs3)nc(NN3C(=O)C=C(C)C3=O)c12 + CC[C@H](NC(=O)[C@H](C)NC)C(=O)N1C[C@@H](O)C[C@H]1Cc1c(-c2[nH]c3cc(F)ccc3c2C[C@@H]2C[C@H](O)CN2C(=O)[C@H](CC)NC(=O)[C@H](C)NC)[nH]c2cc(F)ccc12 [Birinapant]	-105	-1130
COc1cc(C(C)=O)ccc1OCCCN1CCC(c2noc3cc(F)ccc23)CC1 [Iloperidone] + CC[C@H](NC(=O)[C@H](C)NC)C(=O)N1C[C@@H](O)C[C@H]1Cc1c(-c2[nH]c3cc(F)ccc3c2C[C@@H]2C[C@H](O)CN2C(=O)[C@H](CC)NC(=O)[C@H](C)NC)[nH]c2cc(F)ccc12 [Birinapant]	75	
Cc1cc(Nc2cc(CN3CCOCC3)c3nc(C)c(Cc4ccc(Cl)cc4F)n3n2)n[nH]1 [Gandotinib] + CC[C@H](NC(=O)[C@H](C)NC)C(=O)N1C[C@@H](O)C[C@H]1Cc1c(-c2[nH]c3cc(F)ccc3c2C[C@@H]2C[C@H](O)CN2C(=O)[C@H](CC)NC(=O)[C@H](C)NC)[nH]c2cc(F)ccc12 [Birinapant]	66.5	
O=c1ccn(C2OC(CO)C(O)C2F)c(=O)[nH]1 (centres undefined) + CC[C@H](NC(=O)[C@H](C)NC)C(=O)N1C[C@@H](O)C[C@H]1Cc1c(-c2[nH]c3cc(F)ccc3c2C[C@@H]2C[C@H](O)CN2C(=O)[C@H](CC)NC(=O)[C@H](C)NC)[nH]c2cc(F)ccc12 [Birinapant]	232	
COc1cc2c(Nc3ccc(Cl)c(Cl)c3F)ncnc2cc1OC[C@@H]1C[C@@H]2CN(C)C[C@@H]2C1 + CC[C@H](NC(=O)[C@H](C)NC)C(=O)N1C[C@@H](O)C[C@H]1Cc1c(-c2[nH]c3cc(F)ccc3c2C[C@@H]2C[C@H](O)CN2C(=O)[C@H](CC)NC(=O)[C@H](C)NC)[nH]c2cc(F)ccc12 [Birinapant]	-5.11	
CC(=O)[C@]1(O)Cc2c(O)c3c(c(O)c2[C@@H](O[C@H]2C[C@H](N)[C@H](O)[C@H](C)O2)C1)C(=O)c1ccccc1C3=O [Idarubicin hydrochloride] + CC[C@H](NC(=O)[C@H](C)NC)C(=O)N1C[C@@H](O)C[C@H]1Cc1c(-c2[nH]c3cc(F)ccc3c2C[C@@H]2C[C@H](O)CN2C(=O)[C@H](CC)NC(=O)[C@H](C)NC)[nH]c2cc(F)ccc12 [Birinapant]	-126	-1080
CN1CCCN=C1/C=C/c1cccs1 [Pyrantel pamoate] + CC[C@H](NC(=O)[C@H](C)NC)C(=O)N1C[C@@H](O)C[C@H]1Cc1c(-c2[nH]c3cc(F)ccc3c2C[C@@H]2C[C@H](O)CN2C(=O)[C@H](CC)NC(=O)[C@H](C)NC)[nH]c2cc(F)ccc12 [Birinapant]	18.2	
COc1ccc(-c2c(-c3ccc(O)cc3O)n[nH]c2C)cc1 + CC[C@H](NC(=O)[C@H](C)NC)C(=O)N1C[C@@H](O)C[C@H]1Cc1c(-c2[nH]c3cc(F)ccc3c2C[C@@H]2C[C@H](O)CN2C(=O)[C@H](CC)NC(=O)[C@H](C)NC)[nH]c2cc(F)ccc12 [Birinapant]	59.5	
CCC(C)SSc1ncc[nH]1 (centres undefined) + CC[C@H](NC(=O)[C@H](C)NC)C(=O)N1C[C@@H](O)C[C@H]1Cc1c(-c2[nH]c3cc(F)ccc3c2C[C@@H]2C[C@H](O)CN2C(=O)[C@H](CC)NC(=O)[C@H](C)NC)[nH]c2cc(F)ccc12 [Birinapant]	79.6	
COCC[n+]1c2c(n(Cc3cnccn3)c1C)C(=O)c1ccccc1C2=O [Sepantronium bromide] + CC[C@H](NC(=O)[C@H](C)NC)C(=O)N1C[C@@H](O)C[C@H]1Cc1c(-c2[nH]c3cc(F)ccc3c2C[C@@H]2C[C@H](O)CN2C(=O)[C@H](CC)NC(=O)[C@H](C)NC)[nH]c2cc(F)ccc12 [Birinapant]	55.3	281
COc1cccc2c1C(=O)c1c(O)c3c(c(O)c1C2=O)C[C@@](O)(C(C)=O)C[C@@H]3O[C@H]1C[C@H](N)[C@H](O)[C@H](C)O1 [Daunorubicin] + CC[C@H](NC(=O)[C@H](C)NC)C(=O)N1C[C@@H](O)C[C@H]1Cc1c(-c2[nH]c3cc(F)ccc3c2C[C@@H]2C[C@H](O)CN2C(=O)[C@H](CC)NC(=O)[C@H](C)NC)[nH]c2cc(F)ccc12 [Birinapant]	-171	
Nc1cc(C(F)(F)F)c(-c2cc(N3CCOCC3)nc(N3CCOCC3)n2)cn1 + CC[C@H](NC(=O)[C@H](C)NC)C(=O)N1C[C@@H](O)C[C@H]1Cc1c(-c2[nH]c3cc(F)ccc3c2C[C@@H]2C[C@H](O)CN2C(=O)[C@H](CC)NC(=O)[C@H](C)NC)[nH]c2cc(F)ccc12 [Birinapant]	242	
CN1C(=O)C(Cc2c[nH]c3ccccc23)NC1=S (centres undefined) [Necrostatin-1] + CC[C@H](NC(=O)[C@H](C)NC)C(=O)N1C[C@@H](O)C[C@H]1Cc1c(-c2[nH]c3cc(F)ccc3c2C[C@@H]2C[C@H](O)CN2C(=O)[C@H](CC)NC(=O)[C@H](C)NC)[nH]c2cc(F)ccc12 [Birinapant]	340	
CCCCCNC(=O)N1CCC(CN(Cc2ccc(Cl)cc2)Cc2ccc([N+](=O)[O-])s2)C1 (centres undefined) + CC[C@H](NC(=O)[C@H](C)NC)C(=O)N1C[C@@H](O)C[C@H]1Cc1c(-c2[nH]c3cc(F)ccc3c2C[C@@H]2C[C@H](O)CN2C(=O)[C@H](CC)NC(=O)[C@H](C)NC)[nH]c2cc(F)ccc12 [Birinapant]	-0.0169	
Cc1c(CN2CCN(S(C)(=O)=O)CC2)sc2c(N3CCOCC3)nc(-c3cnc(N)nc3)nc12 + CC[C@H](NC(=O)[C@H](C)NC)C(=O)N1C[C@@H](O)C[C@H]1Cc1c(-c2[nH]c3cc(F)ccc3c2C[C@@H]2C[C@H](O)CN2C(=O)[C@H](CC)NC(=O)[C@H](C)NC)[nH]c2cc(F)ccc12 [Birinapant]	87.6	
COc1cccc2c1C(=O)c1c(O)c3c(c(O)c1C2=O)C[C@@](O)(C(=O)CO)C[C@@H]3O[C@H]1C[C@H](N)[C@H](O[C@@H]2CCCCO2)[C@H](C)O1 [Pirarubicin] + CC[C@H](NC(=O)[C@H](C)NC)C(=O)N1C[C@@H](O)C[C@H]1Cc1c(-c2[nH]c3cc(F)ccc3c2C[C@@H]2C[C@H](O)CN2C(=O)[C@H](CC)NC(=O)[C@H](C)NC)[nH]c2cc(F)ccc12 [Birinapant]	-150	
COc1cccc2c(NCc3ccccc3)nc(-n3c(N)nc4ccccc43)nc12 + CC[C@H](NC(=O)[C@H](C)NC)C(=O)N1C[C@@H](O)C[C@H]1Cc1c(-c2[nH]c3cc(F)ccc3c2C[C@@H]2C[C@H](O)CN2C(=O)[C@H](CC)NC(=O)[C@H](C)NC)[nH]c2cc(F)ccc12 [Birinapant]	17	
CCC1=C[C@@H]2CN(C1)Cc1c([nH]c3ccccc13)[C@@](C(=O)OC)(c1cc3c(cc1OC)N(C)[C@H]1[C@@](O)(C(=O)OC)[C@H](OC(C)=O)[C@]4(CC)C=CCN5CC[C@]31[C@@H]54)C2 [Vinorelbine] + CC[C@H](NC(=O)[C@H](C)NC)C(=O)N1C[C@@H](O)C[C@H]1Cc1c(-c2[nH]c3cc(F)ccc3c2C[C@@H]2C[C@H](O)CN2C(=O)[C@H](CC)NC(=O)[C@H](C)NC)[nH]c2cc(F)ccc12 [Birinapant]	91.9	
CS(=O)(=O)Oc1ccc2c(NC(N)=O)c(C(=O)c3ccc(Cl)cc3Cl)oc2c1 [Lirimilast] + CC[C@H](NC(=O)[C@H](C)NC)C(=O)N1C[C@@H](O)C[C@H]1Cc1c(-c2[nH]c3cc(F)ccc3c2C[C@@H]2C[C@H](O)CN2C(=O)[C@H](CC)NC(=O)[C@H](C)NC)[nH]c2cc(F)ccc12 [Birinapant]	-20.9	
